Test results from PubChem BioAssay (Tox21).
“And” between values parts separate entries of the source, which are not always exact repeats. Equal entries are not always repeated. Inconclusive results are not listed. The source made the active and inactive calls. Unless noted, calls come from the whole dose curve; as a rule, active = well fitted curve in the direction sought with a large enough effect in the repeat runs; inconclusive = weak or mixed curves; inactive = no such curve, though single readings can be large; an effect the other way counts as inactive or inconclusive.

Columns and labels:
[1] = qHTS assay to identify small molecule agonists of the constitutive androstane receptor (CAR) signaling pathway - cell viability counter screen (AID 1224836); note: nearly all actives have a fitted effect of over 45% in size; note: potency is the fitted concentration of half-maximal effect
Method in brief: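 Fluorescence from CellTiter-Fluor indicates live cells after 23 h exposure. The human hepatoma line expresses hCAR and a CYP2B6-2.2kb reporter. Incubation medium contains 0.75 uM PK11195 (final).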

[2] = qHTS assay to identify small molecule antagonists of the constitutive androstane receptor (CAR) signaling pathway - cell viability counter screen (AID 1224837); note: nearly all actives have a fitted effect of over 45% in size; note: potency is the fitted concentration of half-maximal effect
Method in brief: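 HepG2 cells stably carrying hCAR and CYP2B6-2.2kb reporter, stimulated with 50 nM CITCO and compounds at 15 concentrations for 23 h at 37 C. Viability measured by CellTiter-Fluor fluorescence.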

[3] = qHTS assay to identify small molecule antagonists of the estrogen related receptor signaling pathway with the pleiotropic PPARgamma coactivator (PGC) from Tox21 10K library (AID 1224841; call rule not given here; note: actives are mostly falling curves and most rising ones were filed inactive; nearly all actives have a fitted effect of over 50% in size; note: potency is the fitted concentration of half-maximal effect)
Method in brief: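 PGC/ERR cell line, 2,000 cells/well, pre-incubated 6 hours at 37 C, then exposed to compounds for 18 hours at 37 C; luciferase read with One-Glo luminescence after 30 min at room temperature.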

[4] = qHTS assay to identify small molecule agonists of the estrogen related receptor signaling pathway with the pleiotropic PPARgamma coactivator (PGC) from Tox21 10K library (AID 1224842); note: nearly all actives have a fitted effect of over 15% in size; note: potency is the fitted concentration of half-maximal effect
Method in brief: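 PGC/ERR reporter cells (NTP line) were seeded 2,000 per well, rested 6 h at 37 C/5% CO2, then pin-dosed with compounds in DMSO for 18 h at 37 C; luciferase read by One-Glo luminescence after 30 min at room temperature.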

[5] = qHTS assay to identify small molecule agonists of the hypoxia (HIF-1) signaling pathway - cell viability counter screen (AID 1224844; calls by dose curve; note: nearly all actives have a fitted effect of over 50% in size; note: potency is the fitted concentration of half-maximal effect)
Method in brief: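 HRE-bla ME-180 cells, 2,000/well in 0.5% dialyzed FBS medium, treated 17 h at 37C with compounds. Viability read in the same wells as the bla reporter, by CellTiter-Glo luminescence after 30 min at room temperature.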

[6] = qHTS assay to identify small molecule agonists of the hypoxia (HIF-1) signaling pathway (AID 1224846; active = well fitted activation curve with a large enough effect in the signal ratio in the repeat runs, not every such curve was filed as active; the % refers to the signal ratio)
Method in brief: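 HRE-bla ME-180 beta-lactamase reporter cells in medium with 0.5% dialyzed FBS, pre-incubated 5 h then exposed to compounds 17 h at 37C, 5% CO2; reporter induction read with CCF4-AM FRET substrate.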

[7] = qHTS assay to identify small molecule agonists of H2AX - cell viability counter screen (AID 1224847; calls by dose curve; note: nearly all actives have a fitted effect of over 30% in size; note: potency is the fitted concentration of half-maximal effect)
Method in brief: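 Viability of CHO-K1 (wild type) cells after 3 hr compound exposure was measured by CellTiter-Glo luminescence.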

[8] = qHTS assay to identify small molecule agonists of the estrogen related receptor (ERR) signaling pathway from Tox21 library (AID 1224849; calls by dose curve; note: nearly all actives have a fitted effect of over 15% in size); conditions: ERR reporter cell line, ONE-Glo luciferase, 18 h; at 92.4 µM (top of the series) unless noted
Method in brief: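 ERR reporter cells (NTP line) pre-incubated 6 hours at 37 C, then exposed to compounds for 18 hours at 37 C. ONE-Glo luciferase luminescence was read after 30 minutes at room temperature.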

[9] = qHTS RealTime-Glo MT Cell Viability Assay in HepG2 cells - 24 hour (AID 1224867); note: nearly all actives have a fitted effect of over 50% in size; note: potency is the fitted concentration of half-maximal effect
Method in brief: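 HepG2 suspension premixed with RealTime-Glo reagents is plated at 600 cells per well and left 5 h at 37 C/5% CO2. Compounds in DMSO then go in, and bioluminescence reflecting viable cell number is recorded over 40 h.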

[10] = A CellTox Green Cytotoxicity Assay to monitor cytotoxicity in HEK293 cells - 0 hour (AID 1224869); note: nearly all actives have a fitted effect of over 50% in size
Method in brief: (§1)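 HEK293 cells, 600/well, were preincubated 5 hours and then exposed to compounds at 37 C for up to 40 hours. A cell-impermeant cyanine dye staining dead-cell DNA was read by fluorescence at 0, 8, 16, 24, 32 and 40 h time points.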

[11] = qHTS RealTime-Glo MT Cell Viability Assay in HepG2 cells - 40 hour (AID 1224870); note: nearly all actives have a fitted effect of over 50% in size; note: potency is the fitted concentration of half-maximal effect
Method in brief: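 HepG2 cells mixed with RealTime-Glo MT reagents (NanoLuc plus cell-permeant prosubstrate) were seeded at 600 cells/well, incubated 5 h at 37 C/5% CO2, then pinned with compounds in DMSO; nonlytic luminescence tracked viability during 40 h treatment.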

[12] = A CellTox Green Cytotoxicity Assay to monitor cytotoxicity in HEK293 cells - 40 hour (AID 1224871); note: nearly all actives have a fitted effect of over 45% in size; note: potency is the fitted concentration of half-maximal effect
Method in brief: as §1

[13] = qHTS assay to identify small molecule agonists of H2AX (AID 1224845; active = well fitted activation curve with a large enough effect in the signal ratio in the repeat runs, not every such curve was filed as active; the % refers to the signal ratio; note: potency is the fitted concentration of half-maximal effect)
Method in brief: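 Wild-type CHO-K1 cells plated overnight, then exposed 3 hr at 37C to compounds at 15 concentrations (0.76% DMSO). Lysed, then HTRF anti-pH2AX(S139)-cryptate/anti-H2AX-d2 detection after 24 hr at room temperature; emissions 665 and 620 nm.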

[14] = qHTS RealTime-Glo MT Cell Viability Assay in HEK293 cells - 32 hour (AID 1224868); note: nearly all actives have a fitted effect of over 50% in size; note: potency is the fitted concentration of half-maximal effect
Method in brief: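 Reads taken at 0, 8, 16, 24, 32 and 40 h from the same wells. HEK293 cells (600/well) carried RealTime-Glo reagents from seeding, with compound added after a 5 h settle at 37 C.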

[15] = qHTS assay to identify small molecule antagonists of the estrogen related receptor signaling pathway with the pleiotropic PPARgamma coactivator (PGC) from Tox21 10K library - cell viability counter screen (AID 1224840; active = well fitted cell-killing curve with a large enough effect in the repeat runs, not every such curve was filed as active; note: nearly all actives have a fitted effect of over 40% in size; note: potency is the fitted concentration of half-maximal effect)
Method in brief: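 PGC/ERR cells (2,000/well) plated 6 h, then compound-treated for 17.5 h at 37 C. Viability measured by CellTiter-Fluor fluorescence after 30 min at 37 C, multiplexed with the pathway assay.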

[16] = target: Thyrotropin receptor (Homo sapiens) (UniProt P16473); assay: qHTS assay to identify small molecule agonists of the thyroid stimulating hormone receptor (TSHR) signaling pathway (AID 1224843; calls by dose curve; note: nearly all actives have a fitted effect of over 45% in size)
Method in brief: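 TSHR-expressing HEK293 cells (800 per well) were exposed to compounds for 30 min at room temperature. cAMP was then detected by HTRF competition with cAMP-d2 and anti-cAMP cryptate, read after 1 h at room temperature. Fifteen concentrations, triplicate.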

[17] = qHTS assay to identify small molecule antagonists of the estrogen related receptor (ERR) signaling pathway from Tox21 library (AID 1224848); note: nearly all actives have a fitted effect of over 50% in size
Method in brief: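 Cells: ERR line, 2,000/well; 6 h preincubation 37 C/5% CO2. Cpd in DMSO via pin tool; 18 h, 37 C. ONE-Glo, 30 min RT, luminescence.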

[18] = target: Nuclear receptor subfamily 1 group I member 3 (Homo sapiens) (UniProt Q14994); assay: qHTS assay to identify small molecule antagonists of the constitutive androstane receptor (CAR) signaling pathway (AID 1224838); note: nearly all actives have a fitted effect of over 40% in size; note: potency is the fitted concentration of half-maximal effect
Method in brief: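 HepG2 cells stably carrying hCAR and a CYP2B6-2.2kb luciferase reporter, seeded 4 hrs before compound (15 concentrations). Stimulated with 50 nM CITCO for 24 hr at 37 C. ONE-Glo luminescence read after 30 min at room temperature.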

[19] = target: Nuclear receptor subfamily 1 group I member 3 (Homo sapiens) (UniProt Q14994); assay: qHTS assay to identify small molecule agonists of the constitutive androstane receptor (CAR) signaling pathway (AID 1224839); note: nearly all actives have a fitted effect of over 15% in size
Method in brief: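 Stable hCAR/CYP2B6-2.2kb HepG2 line in DMEM with 10% FBS; compounds (15 concentrations) and 0.75 uM PK11195 final, 24 h at 37 C/5% CO2, then ONE-Glo luminescence after 30 min.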
% is set by controls: 0 for no effect and ±100 for the full control effect.

Chain of Nuclear receptor subfamily 1 group I member 3 (Homo sapiens) (Q14994 whole entry, looked up): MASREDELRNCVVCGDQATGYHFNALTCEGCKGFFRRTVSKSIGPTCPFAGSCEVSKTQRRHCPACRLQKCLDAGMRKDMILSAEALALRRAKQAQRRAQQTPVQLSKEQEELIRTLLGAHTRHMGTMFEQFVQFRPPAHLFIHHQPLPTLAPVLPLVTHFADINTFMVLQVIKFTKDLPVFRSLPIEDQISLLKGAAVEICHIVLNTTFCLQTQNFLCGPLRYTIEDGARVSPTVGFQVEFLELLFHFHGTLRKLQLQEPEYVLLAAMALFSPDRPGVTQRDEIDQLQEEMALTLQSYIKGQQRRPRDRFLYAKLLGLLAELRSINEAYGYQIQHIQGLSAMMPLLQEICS
Chain of Thyrotropin receptor (Homo sapiens) (P16473 whole entry, looked up): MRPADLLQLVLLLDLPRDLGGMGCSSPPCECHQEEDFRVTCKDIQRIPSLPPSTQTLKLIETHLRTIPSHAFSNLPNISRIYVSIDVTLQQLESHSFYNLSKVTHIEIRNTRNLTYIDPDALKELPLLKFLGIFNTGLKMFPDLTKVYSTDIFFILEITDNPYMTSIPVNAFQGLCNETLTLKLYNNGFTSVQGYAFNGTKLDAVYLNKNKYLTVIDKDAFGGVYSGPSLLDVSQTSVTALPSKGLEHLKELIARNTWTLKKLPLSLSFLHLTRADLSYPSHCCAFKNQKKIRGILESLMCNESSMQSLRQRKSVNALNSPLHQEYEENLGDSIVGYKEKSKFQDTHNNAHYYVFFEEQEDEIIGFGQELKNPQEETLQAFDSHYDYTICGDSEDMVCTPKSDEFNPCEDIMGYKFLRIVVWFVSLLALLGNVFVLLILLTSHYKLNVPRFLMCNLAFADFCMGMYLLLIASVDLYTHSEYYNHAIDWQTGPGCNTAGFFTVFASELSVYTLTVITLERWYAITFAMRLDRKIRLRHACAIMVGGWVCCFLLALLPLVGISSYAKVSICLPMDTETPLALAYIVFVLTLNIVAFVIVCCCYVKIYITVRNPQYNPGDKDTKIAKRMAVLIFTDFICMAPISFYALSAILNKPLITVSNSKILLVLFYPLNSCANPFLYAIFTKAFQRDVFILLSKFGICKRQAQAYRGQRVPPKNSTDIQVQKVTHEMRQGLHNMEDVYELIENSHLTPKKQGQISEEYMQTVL

O=C(CBr)c1ccc(O)cc1
inactive: Potency [1] | Potency [2] | Potency [3] | Potency [4] | Potency [5] | outcome [6] | Potency [7] | activity change, positive = activation [8] -26% | Potency [9] | Potency [10] | Potency [11] | Potency [12]

CCOP(=O)(NC(C)C)Oc1ccc(SC)c(C)c1 (centres undefined)
inactive: Potency [5] | Potency [13] | Potency [9] | Potency [10] | Potency [11]
active: Potency [14] 12.3 µM

CC(=[OH+])/C=C(/C)[O-].CC(=[OH+])/C=C(\C)[O-].CC(=[OH+])/C=C(\C)[O-].[Fe]
inactive: Potency [1] | Potency [2] | Potency [15] | Potency [13] | Potency [7] | Potency [9] | Potency [14] | Potency [10] | Potency [11] | Potency [12]

CCSC(C)CC1CC(=O)C(/C(CC)=N/OC/C=C/Cl)=C(O)C1 (centres undefined)
inactive: Potency [1] | Potency [2] | Potency [15] | Potency [4] | Potency [16] | Potency [5] | Potency [13] | outcome [6] | Potency [7] | Potency [17] | activity change, positive = activation [8] -10.8% [at 42.5 µM] | Potency [9] | Potency [14] | Potency [10] | Potency [11] | Potency [12]
active: Potency [3] 2.11 µM

O=c1oc2ccccc2c(O)c1Cc1c(O)c2ccccc2oc1=O
inactive: Potency [1] | Potency [2] | Potency [18] | Potency [15] | Potency [4] | Potency [5] | Potency [7] | activity change, positive = activation [8] -18.2% [at 42.5 µM] | Potency [9] | Potency [10] | Potency [11]

Oc1c(Br)c(Br)c(Br)c(Br)c1Br
inactive: Potency [18] | Potency [19] | Potency [9] | Potency [10] | Potency [11] | Potency [12]
active: Potency [5] 43.9 µM | Potency [7] 80.5 µM

CC(=O)[O-].CC(=O)[O-].[Hg+2]
inactive: Potency [10]
active: Potency [1] 7.7 µM | Potency [2] 4.86 µM | Potency [15] 2.73 µM | Potency [5] 3.47 µM | Potency [7] 6.35 µM | Potency [9] 2.19 µM | Potency [11] 2.45 µM | Potency [12] 5.49 µM

CCCCCCCCCCCCCN1CC(C)OC(C)C1 (centres undefined)
inactive: Potency [1] | Potency [2] | Potency [15] | Potency [16] | Potency [5] | Potency [13] | outcome [6] | Potency [7] | Potency [9] | Potency [10] | Potency [11]

Cn1cc(C2=C(c3cn(C4CCN(Cc5ccccn5)CC4)c4ccccc34)C(=O)NC2=O)c2ccccc21
inactive: Potency [2] | Potency [15] | Potency [4] | Potency [16] | Potency [5] | Potency [13] | outcome [6] | Potency [7] | activity change, positive = activation [8] -11.8% [at 42.5 µM] | Potency [10] | Potency [12]

O=C(O)C1C2CCC(O2)C1C(=O)O (centres undefined)
inactive: Potency [19] | Potency [15] | Potency [3] | Potency [16] | Potency [5] | Potency [7] | Potency [17] | activity change, positive = activation [8] 4.71% | Potency [9] | Potency [10] | Potency [11]
active: Potency [18] 49.2 µM and 44.5 µM | Potency [4] 55.1 µM and 19.9 µM | Potency [13] 102 µM

CC1(C)CC/C(=C/c2ccc(Cl)cc2)C1(O)Cn1cncn1 (centres undefined)
active: Potency [2] 68.2 µM
inactive: Potency [18] | Potency [19] | Potency [9] | Potency [10]

CC(=O)O[C@H]1CC[C@@]2(C)C(=CC[C@@H]3[C@@H]2CC[C@]2(C)C(=O)CC[C@@H]32)C1
inactive: Potency [1] | Potency [2] | Potency [19] | Potency [15] | Potency [16] | Potency [9] | Potency [10] | Potency [11]
active: Potency [7] 101 µM | Potency [14] 49 µM
